Records with an inconclusive call do not appear. Activity calls are given as the source filed them. Calls come from the whole dose curve; as a rule, active = well fitted inhibition curve with a large enough effect; inconclusive = small, poorly fitted or top-dose-only effect; inactive = no such curve, though single readings can be large or run the other way.
assay: qHTS for Inhibitors of the Aldehyde Dehydrogenase Family (ALDH1A2, ALDH1A3, ALDH2, ALDH3A1) (AID 2061307); conditions: ALDH inhibition qHTS; series mostly up to 50.3 µM; activity change, negative = inhibition: at the top concentration; note: nearly all actives have a fitted effect of over 50% in size; for Potency: test system not described further here
% is set by controls: 0 for no effect and ±100 for the full control effect; potency is the fitted concentration of half-maximal effect.

Activity change, negative = inhibition, inactive:
O=C(O)c1csc(-n2nc(-c3ccc(F)c(F)c3)cc2Cc2nn[nH]n2)n1 2.88%, COCCN(CC(=O)Nc1cccc(C)c1C)C(=O)c1cc2c(s1)CCC2 -5.3%, CNC(=O)c1cc(-c2ccc(N3CCOCC3)cc2)cc2c1OCCN2Cc1cccnc1 0% [at 34.4 µM], Cc1c(NCCOc2ccccc2F)cccc1C(N)=O -34% [at 34.4 µM], CC(C)(C)c1ccccc1-n1c(CN2CCN(C(=O)c3ccco3)CC2)nc2ccccc2c1=O 0%, CN(C)c1ccc(NC(=O)c2cn(-c3ccccc3)nn2)cn1 -6.95% [at 34.4 µM], Cc1cc(=O)n2[nH]c(NC(=O)c3cccnc3)nc2n1 -5.57%, NC(=O)Nc1ccc(CNC(=O)C2Cc3ccccc3O2)cc1 (stereo not given) -4.52% [at 34.4 µM], COc1cccc(NC(=O)c2cc3c(-c4ccc(Cl)cc4)nn(C)c3s2)c1 -63.2% [at 34.4 µM], COc1ccc(NC(=O)Cn2ncc3ccccc3c2=O)cc1S(=O)(=O)N1CCOCC1 -4.56%, c1ccc(CN2CCN(c3nccc(-c4ccncc4)n3)CC2)nc1 -59.1% [at 34.4 µM], COc1cccc(N2CCN(C(=O)CCCCCn3c(=O)[nH]c4ccccc4c3=O)CC2)c1 0% [at 34.4 µM], O=C(Nc1nnc(C(F)(F)F)s1)c1ccc(Cl)cc1 -7.53%, N#Cc1ccc(CN2CCC(N(CCc3ccccc3)Cc3ccccc3)CC2)cc1 -18.5%, Cc1ccc(NS(=O)(=O)c2cc(N[C@@H](C)CO)cc3c2NC(=O)CC3)cc1C -24.9%, COc1ccc(-c2cc(C(=O)Nc3ccc(C(N)=O)cc3F)sc2C)cc1 0% [at 34.4 µM], Cc1ccc(-c2ocnc2C(=O)N(C)Cc2cccc(C(N)=O)c2)cc1 0% [at 34.4 µM], O=C1c2ccccc2-c2nnc(-c3ccncc3)cc21 -23.4%, Cc1ccc(C)n1-c1ccccc1C(=O)O -27.7%, Cc1n[nH]c(C)c1-n1c2c(cc(-c3nc(-c4ccc(Cl)cc4)cs3)c1=O)C(=O)CC(C)(C)C2 -6.05%, NC(=O)c1cccc2c1CCCN2C(=O)c1csc(-c2ccc(Cl)cc2)n1 0%, NCC(=O)Nc1ccc2c(c1)Oc1cc(NC(=O)CN)ccc1C21OC(=O)c2ccccc21 216%, NS(=O)(=O)c1ccc(Cc2cn(-c3nc(C(=O)O)cs3)c3ccccc23)cc1 -6.95%, O=C(NCc1ccccn1)c1ccc2nnc(-c3ccc(OC(F)(F)F)cc3)n2c1 -20.7% [at 34.4 µM], Cc1cc(SCc2sc(-c3ccc(F)cc3)nc2C)ccc1OCC(=O)O -28.6%, COc1cccc2cc(C(=O)Nc3ccc(F)c(F)c3)c(=O)oc12 -13.9% [at 34.4 µM], c1ccc(Nc2cc(-c3ccoc3)ncn2)cc1 -13%, Cc1cccc(NC(=O)c2nc(C)n(-c3ccc(F)cc3)n2)n1 0% [at 34.4 µM], Cc1ccc2c(c1)/C(=C\C(=O)c1cccnc1)C(=O)N2 4.36%, N#Cc1ccc(NC(=O)Cn2cnc3ccccc3c2=O)cc1 -22.5% [at 34.4 µM], O=C(O)c1csc(-n2nc(C(F)(F)F)cc2-c2ccc(Cl)cc2)n1 -9.54%, O=C(c1cnc(N2CCCCC2)c2ccccc12)N1CCN(c2ccc(Cl)cc2)CC1 -3.27%

Potency, active:
O=C(CSc1nnc(-c2ccccn2)o1)Nc1ccc2c(c1)OCCO2 11.3 µM, CCN(CC)C(=O)c1ccc(Nc2ncnc3sc(C)c(C)c23)cc1 6.31 µM, CSc1sc(C(=O)NN)c2c1C(O)CCC2 (stereo not given) 22.5 µM, O=c1cc(N2CCNCC2)nc2sc(-c3cccc(-c4ccsc4)c3)nn12 6.31 µM, O=S(=O)(c1ccccc1)N1CCC(N(CCc2ccccc2)Cc2ccccc2)CC1 0.708 µM, O=[N+]([O-])c1ccc(NC(=S)N=Nc2c(O)[nH]c3ccccc23)cc1 7.12 µM, CCn1c(C(=O)NCCc2ccc(OC)cc2)cc2sccc21 2.01 µM, COc1ccc(-n2ncc3c2CCCC3NC(=O)c2cccc(OC(F)(F)F)c2)cc1 (stereo not given) 12.6 µM
